Source: PubChem BioAssay (Broad Institute)
N-glyco inh – increase of ERlucT glycosylation luciferase signal, primary screen, N-linked glycosylation inhibitor project, D54 ERlucT cells, luminescence, set 2; D54 ERlucT glycosylation luciferase reporter, 24 h; percent of 100 nM tunicamycin response; reporter increase, % at 12.5 µM; 360,000 compounds, 0.23% hits; AID 588692, 2011;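 active = mean luciferase reporter signal, scaled so untreated is 0 and the glycosylation-blocking control 100, at or above a set limit in every replicate; inconclusive = mean reaches the limit but not every replicate does; inactive = mean below the limit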;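 also: luciferase carries N-glycosylation sites so blocking glycosylation raises the light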
RAD54 inh – inhibitors of human RAD54 branch migration, primary screen, biochemical, fluorescence, single point | 360,000 compounds, 0.14% hits | AID 602329, 2012 | inhibition, % at 10.4 µM | RAD54 Holliday junction branch migration, FAM/BHQ fluorescence;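 active = mean normalized replicate activity at least 40 and at least half of replicates scoring 40 or more; inconclusive = only one of the two criteria met; inactive = mean below 40 and under half of replicates reaching 40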;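 also: inhibitors cause a drop in the FAM fluorescence signal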
Target sequence (Q92698 whole entry, looked up): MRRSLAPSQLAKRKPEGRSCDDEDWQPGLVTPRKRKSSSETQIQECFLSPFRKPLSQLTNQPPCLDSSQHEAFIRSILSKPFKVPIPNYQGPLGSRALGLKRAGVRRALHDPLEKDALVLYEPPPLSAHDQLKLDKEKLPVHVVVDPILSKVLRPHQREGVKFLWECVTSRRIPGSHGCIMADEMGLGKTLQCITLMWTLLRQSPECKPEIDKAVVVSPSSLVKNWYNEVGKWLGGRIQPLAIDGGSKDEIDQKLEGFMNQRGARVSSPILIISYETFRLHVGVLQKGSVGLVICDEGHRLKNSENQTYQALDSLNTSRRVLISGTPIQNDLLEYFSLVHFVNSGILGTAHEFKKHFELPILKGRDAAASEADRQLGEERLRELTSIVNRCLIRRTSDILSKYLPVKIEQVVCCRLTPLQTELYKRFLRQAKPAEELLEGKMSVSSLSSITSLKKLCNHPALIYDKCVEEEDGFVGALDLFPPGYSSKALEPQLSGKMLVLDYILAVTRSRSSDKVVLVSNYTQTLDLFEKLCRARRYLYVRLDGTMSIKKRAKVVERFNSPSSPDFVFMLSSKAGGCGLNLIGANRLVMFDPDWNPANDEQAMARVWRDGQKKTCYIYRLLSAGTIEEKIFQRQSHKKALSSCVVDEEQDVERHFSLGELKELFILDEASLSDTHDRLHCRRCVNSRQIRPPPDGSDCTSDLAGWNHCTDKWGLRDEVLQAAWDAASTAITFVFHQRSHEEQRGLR
Casp6 inh – human caspase-6 inhibitors, primary screen, biochemical, VEID-R110 fluorescence, single point, set 2 | purified caspase-6, Z-VEID-R110 cleavage fluorescence | 350,000 compounds, 0.53% hits | inhibition, % at 12.5 µM | AID 686996, 2013 | P55212;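 active = mean inhibition across replicates at least about 35%, with every replicate also reaching that limit, limit read from the data; inconclusive = only one of the two criteria met; inactive = neither criterion met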
AF4-AF9 inh – inhibitors of AF4 peptide binding to AF9, primary screen, biochemical, AlphaScreen, biotin-AF4 peptide, FLAG-AF9, single point. Protein AF-9 (Homo sapiens), P42568. inhibition, % at 10 µM. 350,000 compounds, 0.47% hits;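 active = every replicate reaching a set inhibition limit, whatever the replicate mean, cut at about 25% in these data; inconclusive = mean inhibition reaches that limit but some replicates miss it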
RAD52 anneal inh – RAD52 DNA annealing inhibitors, primary screen, biochemical, FRET, single point, set 2; DNA repair protein RAD52 homolog (Homo sapiens), P43351; AID 651710, 2012; recombinant RAD52 DNA annealing, FRET fluorescence; 360,000 compounds, 0.46% hits; inhibition, % at 18.7 µM;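 active = every replicate showing at least 50% inhibition; inconclusive = mean inhibition at least 50% but not in every replicate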
RAD52 DNA ctr – DNA-binding compounds via dye displacement, dose response, artefact control for RAD52 inhibitor project, biochemical, fluorescence polarization, cherry-pick. shares compounds with RAD52 anneal inh. Salmon sperm DNA/acridine orange FP displacement. AC50, µM. 1,000 compounds, 8% hits;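 active = fitted half-maximal concentration for signal loss at or below twice the highest dose tested, in every separate run, actives reach about 64 µM in these data; inconclusive = runs disagree, or flat partial signal loss, or poor fit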
Large screens that a line does not name were inactive (follow-up assays come after a bar, where shown). In the library only some 1.2% were active in any assay of this set; here they are far more common.

C[C@@H]1CN([C@H](C)CO)C(=O)c2cc(NC(=O)CCN3CCOCC3)ccc2O[C@@H]1CN(C)Cc1ccncc1	none (no result: N-glyco inh)
Nc1ccc(-c2nc3ccccc3[nH]2)cc1	none
C[C@H](NC(=O)C[C@H]1CC[C@@H](NC(=O)C2CCC2)[C@H](CO)O1)c1ccccc1	none (no result: N-glyco inh)
C/C(=N\NC(=O)c1cc(-c2ccc(Br)s2)[nH]n1)c1ccncc1	none
COc1cc(NC(=O)c2ccc(N3CC4CC(C3)c3cccc(=O)n3C4)c(NC(=O)c3ccncc3)c2)cc(OC)c1OC (centres undefined)	RAD52 anneal inh 85 | RAD52 DNA ctr inactive
COc1ccc(CNC(=O)C[C@@H]2CC[C@H](NS(=O)(=O)c3cccc(OC)c3)[C@H](CO)O2)cc1	none (no result: N-glyco inh)
CCN(CC)CCNc1ccc(CO)c2oc3cc(Cl)ccc3c(=O)c12	N-glyco inh 35, RAD54 inh 105, RAD52 anneal inh 57 | RAD52 DNA ctr inactive
COc1ccc(S(=O)(=O)N(C)C[C@H]2OCCCC[C@H](C)Oc3ccc(NC(=O)Nc4ccc5c(c4)OCO5)cc3C(=O)N([C@H](C)CO)C[C@H]2C)cc1	none (no result: N-glyco inh)
CN1CCN(c2cc3c(c4c2[nH]c2ccccc24)C(=O)CC(C)(C)C3)CC1	RAD52 anneal inh 67.5 | RAD52 DNA ctr inactive
CCN(CC)CCCNc1nc2ccccc2c2nc(-c3ccncc3)nn12	N-glyco inh 119, RAD54 inh 109 | RAD52 DNA ctr 46µM
CN1C(=O)c2cc(NC(=O)C3CCOCC3)ccc2OC[C@@H]2O[C@@H](CC(=O)O)CC[C@@H]21	none (no result: N-glyco inh)
CN1c2ccc(-c3ccccc3)cc2[C@@H]2[C@@H](CCN2C(=O)CN2CCOCC2)[C@@H]1CO	none (no result: N-glyco inh)
Cc1nc2cc(N)ccc2n1C1CCCCC1	RAD52 anneal inh 90.6 (no result: RAD54 inh) | RAD52 DNA ctr inactive
COc1cccc2c(N/N=C/c3ccc(O)c(O)c3)cc(C)nc12	none
COc1cc(NS(C)(=O)=O)ccc1Nc1c2ccccc2nc2ccccc12	RAD54 inh 55.8, RAD52 anneal inh 54.9 | RAD52 DNA ctr inactive
COc1ccc(/C=N/Nc2cc(C)nc3c(C)cccc23)cc1	RAD54 inh 61.0, RAD52 anneal inh 80.4 | RAD52 DNA ctr inconclusive
CN(C)CCCN(C(=O)c1ccc(C(=O)c2ccccc2)cc1)c1nc2ccc(F)cc2s1	none
COc1cc2c(cc1OC)CN(c1nc(CN3CCCC3)nc3sc(C)c(C)c13)CC2	RAD52 anneal inh 65 (no result: RAD54 inh) | RAD52 DNA ctr inactive
CN1CCN(CCCNc2nc3ccccc3c3nc(-c4ccccc4)nn23)CC1	RAD52 anneal inh 66 (no result: RAD54 inh) | RAD52 DNA ctr inactive
CN(C)CC#Cc1ccc([C@H]2[C@@H](CO)N3CCCCN(C(=O)C4CC4)C[C@H]23)cc1	none (no result: N-glyco inh, Casp6 inh, AF4-AF9 inh, RAD52 anneal inh)
S=C(NCCCc1cnc[nH]1)NCCCN(Cc1ccccc1)c1ccc(Br)cn1	none
COc1ccc2c3c(n(C)c2c1)[C@H](CO)N(S(C)(=O)=O)CC31CN(C(=O)C2CC2)C1	none (no result: N-glyco inh, RAD54 inh, Casp6 inh, RAD52 anneal inh)
CN(C)CCCN(C(=O)c1nc2ccccc2s1)c1nc2ccc(F)cc2s1	RAD52 anneal inh 84 | RAD52 DNA ctr inactive
OC(CN1CCCCC1)Cn1c2ccccc2c2cc(Br)ccc21 (centres undefined)	RAD52 anneal inh 57.5 | RAD52 DNA ctr inactive
Cc1cc(C(=O)Nc2cccc3c2O[C@@H](CN(C)C(=O)Nc2c(C)noc2C)[C@H](C)CN([C@H](C)CO)C3=O)n(C)n1	none (no result: N-glyco inh)
CCOC(=O)c1c(C)n(-c2ccc(C)cc2)c2ccc(OCC(O)CN3CCN(C)CC3)cc12 (centres undefined)	AF4-AF9 inh 41.1, RAD52 anneal inh 97.2 (no result: RAD54 inh) | RAD52 DNA ctr inactive
O=C1C(Cl)=C(N2CCC(C(=O)O)CC2)C(=O)c2ccccc21	none (no result: RAD54 inh, Casp6 inh, AF4-AF9 inh, RAD52 anneal inh)
COc1ccc(C(C)=O)cc1COc1cccnc1[N+](=O)[O-]	none
COc1ccc(C)cc1Nc1n[n+](-c2ccccc2)c(-c2c(OC)ccc3ccccc23)s1	AF4-AF9 inh 40, RAD52 anneal inh 102 | RAD52 DNA ctr inactive
CO[C@@H]1CN(C)C(=O)c2ccc(NC(=O)C3CCCC3)cc2OC[C@@H](C)N(C(=O)CC2CC2)C[C@@H]1C	none (no result: N-glyco inh)
Cc1ccc(C=Nc2ccccc2C(N)=O)o1	none (no result: RAD54 inh)
COc1ccc2c3c(n(C)c2c1)[C@H](CO)N(CC1CC1)CC31CCN(Cc2ccc(F)cc2)CC1	none (no result: N-glyco inh, RAD54 inh)
N=C(N)c1ccc(N=Nc2c(O)ccc3c2[nH]c2ccccc23)cc1	AF4-AF9 inh 32.1, RAD52 anneal inh 102.4 (no result: RAD54 inh) | RAD52 DNA ctr inactive
COc1ccc2c3c([nH]c2c1)[C@H](CO)N(C(=O)C1CCC1)CC31CN(C(=O)c2ccccn2)C1	none (no result: N-glyco inh, RAD54 inh, Casp6 inh)
CN1CCC(N(C)C(=O)/C=C/c2cn(-c3ccccc3)nc2-c2cccs2)CC1	RAD52 anneal inh 71 (no result: RAD54 inh) | RAD52 DNA ctr inactive
CCCCCCCCCCCCOC(=O)C[N+](C)(C)C	RAD52 anneal inh 50.0 (no result: N-glyco inh, RAD54 inh) | RAD52 DNA ctr inactive
C[C@H]1CN([C@@H](C)CO)C(=O)c2cccc(NC(=O)Nc3ccc(F)cc3)c2O[C@@H]1CN(C)Cc1ccc(C(=O)Nc2ccccc2N)cc1	none (no result: N-glyco inh, RAD54 inh)
Oc1cccc(CN2CCOCC2)c1O	none
CN(C)CCCNC(=S)NCC(c1ccc(Cl)cc1Cl)c1c[nH]c2ccccc12 (centres undefined)	AF4-AF9 inh 35.3, RAD52 anneal inh 56.3 | RAD52 DNA ctr inactive
COc1cccc(S(=O)(=O)NCC(=O)N2CCCCCC2)c1	RAD52 anneal inh 108.4 | RAD52 DNA ctr inactive
CSc1nc(NCCCN(C)C)c2c3c(sc2n1)CN(C)CC3	RAD52 anneal inh 77 (no result: N-glyco inh, RAD54 inh) | RAD52 DNA ctr inactive
C=CCNc1nc(NCc2cccc(OC)c2)c2sc(-c3ccccc3)cc2n1	RAD52 anneal inh 83 | RAD52 DNA ctr inactive
CCOC(=O)c1c(NC(=O)C(NCCN(C)C)c2ccccc2)sc2c1CCCC2 (centres undefined)	AF4-AF9 inh 29, RAD52 anneal inh 64 | RAD52 DNA ctr inactive
C[N+](C)(C)CC(=O)N/N=C/c1c2ccccc2cc2ccccc12	RAD54 inh 91.9, RAD52 anneal inh 94.3 | RAD52 DNA ctr 55.2µM
CN1CCN(C(=O)Nc2ccccc2)CC1	none (no result: RAD54 inh)
C[C@@H]1CN([C@@H](C)CO)C(=O)Cc2cc(NC(=O)Nc3ccc(F)cc3)ccc2O[C@H]1CN(C)C(=O)Nc1cccc2ccccc12	none (no result: N-glyco inh)
CC1CCN(CCOCCOc2ccc(Cl)cc2Br)CC1	RAD52 anneal inh 52 | RAD52 DNA ctr inactive
COC(=O)C[C@@H]1C[C@@H]2c3cc(NS(=O)(=O)c4cccc(OC)c4)ccc3O[C@@H]2[C@H](CO)O1	none (no result: N-glyco inh)
O=c1ccn([C@@H]2O[C@H](CNCc3cccc4c3sc3ccccc34)[C@@H](O)[C@H]2O)c(=O)[nH]1	RAD52 anneal inh 62.1 | RAD52 DNA ctr inactive
COc1ccc(OC)c2nc3c(C(=O)NCCN(C)C)cccc3nc12	N-glyco inh 91, RAD52 anneal inh 105 (no result: RAD54 inh) | RAD52 DNA ctr 4.7µM
